Inconclusive results are not listed. Values without a mark were called inactive. The source made the active and inactive calls. The call rests on the fitted dose curve. Bridge positions count the residues as written; N and C are the ends. Peptide text beside a SMILES is read from it.
Test: Primary qHTS for Huh7 cytotoxicity: counterscreen for inhibitors of MERS-S pseudotyped particle cell entry (AID 1479147)
Details: cell viability read-out; series mostly up to 57.1 µM; activity change, negative = cytotoxicity: at the top concentration
On the % scale 0 is the no-effect control and ±100 the full control effect.

| SMILES | activity change, negative = cytotoxicity | outcome |
| --- | --- | --- |
| C[C@@]12CCCCC[C@@H](Cc3ccc(O)cc31)[C@H]2N | -8.64% | – |
| CCCCCCCCCCCCCCCC(=O)OCC(O)C1OC(=O)C(O)=C1O (configuration not stated) | – | inactive |
| CC(=O)Oc1c(C)cc(OCC(O)CNC(C)C)c(C)c1C (configuration not stated) | – | inactive [at 114 µM] |
| Oc1cc(O)cc(O)c1 | – | inactive |
| CC(C)(C)NC(=O)N[C@H](C(=O)N1C[C@H]2[C@@H]([C@H]1C(=O)NC(CC1CCC1)C(=O)C(N)=O)C2(C)C)C(C)(C)C (some centres not stated) | – | inactive |
| CCCCCCO[C@@H](C)c1cccc(-c2csc(NC(=O)c3cc(Cl)c(/C=C(\C)C(=O)O)c(Cl)c3)n2)c1OC | – | inactive |
| CC(C)(S)[C@H](N)C(=O)O | – | inactive [at 5.34 µM] |
| CC[N+](CC)(CC)CCC(O)(c1ccccc1)C1CCCCC1 (configuration not stated) | – | inactive |
| CCC(C)C(C(=O)OCC[N+](C)(CC)CC)c1ccccc1 (configuration not stated) | – | inactive |
| NC(N)=NCC1COC2(CCCCC2)O1 (configuration not stated) | – | inactive |
| C=Cc1c(C)c2cc3nc(c(CC(=O)N[C@@H](CC(=O)O)C(=O)O)c4nc(cc5[nH]c(cc1[nH]2)c(C)c5CC)C(C)=C4C(=O)O)[C@@H](CCC(=O)O)[C@@H]3C | 3.48% | – |
| CN1N=C2CCN(C(=O)[C@H](COCc3ccccc3)NC(=O)C(C)(C)N)C[C@]2(Cc2ccccc2)C1=O | -12.5% | – |
| CO/N=C(\C(=O)N[C@@H]1C(=O)N2C(C(=O)OCOC(=O)C(C)(C)C)=C(/C=C\c3scnc3C)CS[C@H]12)c1csc(N)n1 | – | inactive |
| CN(C)C(=O)c1cc2cnc(Nc3ccc(N4CCNCC4)cn3)nc2n1C1CCCC1 | -1.06% [at 26.4 µM] | – |
| CN(C)CCC(O)(c1ccccc1)c1ccccc1Cl (configuration not stated) | – | inactive |
| O=C(O)C(O)[C@H](O)[C@H](O)[C@H](O)[C@H](O)CO (some centres not stated) | – | inactive |

| SMILES | activity change, negative = cytotoxicity | outcome |
| --- | --- | --- |
| CCOc1ccc(N=C(C)Nc2ccc(OCC)cc2)cc1 | – | inactive |
| CCCCCCCCCCCCOC(=O)CS(=O)(=O)O | – | inactive |
| COc1ccc(CNc2nc(N3CCC[C@H]3CO)ncc2C(=O)NCc2ncccn2)cc1Cl | -15.9% | – |
| NCCS[As](SCCN)c1ccc(Nc2nc(N)nc(N)n2)cc1 | 1.9% | – |
| NCCCC[C@H](NC(=O)[C@@H]1CCCN1C(=O)[C@@H]1CSSC[C@H](NC(=O)CNC(=O)CNC(=O)CN)C(=O)N[C@@H](Cc2ccc(O)cc2)C(=O)N[C@@H](Cc2ccccc2)C(=O)N[C@@H](CCC(N)=O)C(=O)N[C@@H](CC(N)=O)C(=O)N1)C(=O)NCC(N)=O (H-GGGCYFQNCPKG-NH2; disulfide 4-9) | – | inactive |
| Cc1c(C)c2c(c(C)c1OC(=O)CCC(=O)O)CC[C@@](C)(CCC[C@H](C)CCC[C@H](C)CCCC(C)C)O2 | – | inactive |
| CCC(=O)O[C@@H](OP(=O)(CCCCc1ccccc1)CC(=O)N1C[C@H](C2CCCCC2)C[C@H]1C(=O)O)C(C)C (some centres not stated) | – | inactive [at 11.4 µM] |
| O=C(Nc1ccc(O)cc1)c1ccccc1O | -16% | – |
| CC1CC(OC(=O)C(O)c2ccccc2)CC(C)(C)C1 (configuration not stated) | – | inactive |
| CCCCCCCCCCCCCCCCCC(=O)NCCCC[C@H](NC(=O)CC[C@@H](NC(=O)[C@H](C)NC(=O)[C@@H](C)O[C@H]1[C@H](O)[C@@H](CO)OC(O)[C@@H]1NC(C)=O)C(N)=O)C(=O)O (some centres not stated) | – | inactive |
| CCCCC(=O)N(Cc1ccc(-c2ccccc2-c2nn[nH]n2)cc1)[C@H](C(=O)O)C(C)C | – | inactive |
| CCN(CC)C(=O)[C@]1(c2ccccc2)C[C@H]1CN | 0.93% | – |
| C=C1c2c(Cl)ccc(O)c2C(O)=C2C(=O)[C@@]3(O)C(O)=C(C(N)=O)C(=O)[C@@H](N(C)C)[C@@H]3[C@@H](O)[C@H]12 | -1.86% | – |
| CCCCN(CCCC)C(=S)[S-].CCCCN(CCCC)C(=S)[S-].[Zn+2] | – | inactive |
| Cc1c(N)nc(C(CC(N)=O)NCC(N)C(N)=O)nc1C(=O)NC(C(=O)NC(C)C(O)C(C)C(=O)NC(C(=O)NCCc1nc(-c2nc(C(=O)NCCCN[C@@H](C)c3ccccc3)cs2)cs1)C(C)O)C(O[C@@H]1O[C@@H](CO)[C@@H](O)[C@H](O)[C@@H]1O[C@H]1O[C@H](CO)[C@@H](O)[C@H](OC(N)=O)[C@@H]1O)c1cnc[nH]1 (some centres not stated) | -4.29% | – |
| CC[C@H]1OC(=O)C[C@@H](O)[C@H](C)[C@@H](O[C@@H]2O[C@H](C)[C@@H](O)[C@H](N(C)C)[C@H]2O)[C@@H](CCN2C[C@H](C)C[C@H](C)C2)C[C@@H](C)C(=O)/C=C/C(C)=C/[C@@H]1CO[C@@H]1O[C@H](C)[C@@H](O)[C@@H](OC)[C@H]1OC | -10.8% | – |
